According to PubChem BioAssay AID1159580 (chemical genetic matrix, 2015):
Values joined by “and” are separate entries in the source; they are usually repeats but may differ in a detail not shown here. Equal values may be shown once. Hit rate of the full screen: of about 5,500 compounds, about 2,000 (36%) were called active. About 18% were inconclusive and are not listed. No stated cut-off is given here; in the data, active means normalized growth mostly below about 0.91 (no sharp cut-off); inconclusive means no clear call, values can overlap the other calls; inactive means mostly above about 0.92. The list shows a part of the results.

Assay: chemical genetic growth profiling, strain panel (AID 1159580);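 further: tested at 20 µM; growth read once vehicle control cultures reached saturation at 30 °C; 1 = growth at the plate median or of vehicle wells; lower values mean less growth of the strain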
Conditions: S. cerevisiae deletion strains, growth OD

Measured: normalized growth

CC1(C)S[C@@H]2[C@H](NC(=O)[C@H](NC(=O)N3CCNC3=O)c3ccccc3)C(=O)N2C1C(=O)O (stereo partly drawn)
inactive: locus YAL021C, strain ccr4, hits give low values 0.989 | locus YAL026C, strain drs2, hits give low values 0.984 | locus YAL030W, strain snc1, hits give low values 0.969 | locus YBL061C, strain skt5, hits give low values 0.971 | locus YBR009C, strain hhf1, hits give low values 0.995 | locus YBR021W, strain FUR4, hits give low values 1.04 | locus YBR023C, strain chs3, hits give low values 0.979 | locus YBR171W, strain sec66, hits give low values 0.974 | locus YBR229C, strain ROT2, hits give low values 1 | locus YBR231C, strain swc5, hits give low values 0.984 | locus YBR279W, strain paf1, hits give low values 0.993 | locus YCL011C, strain gbp2, hits give low values 0.964 | locus YCL016C, strain dcc1, hits give low values 0.986 | locus YCL029C, strain bik1, hits give low values 0.99 | locus YCL061C, strain MRC1, hits give low values 0.99 | locus YCL069W, strain vba3, hits give low values 0.996 | locus YCR088W, strain abp1, hits give low values 0.985 | locus YDL005C, strain med2, hits give low values 0.978 | locus YDL035C, strain GPR1, hits give low values 0.992 | locus YDL040C, strain nat1, hits give low values 0.984 | locus YDL074C, strain BRE1, hits give low values 1.06 | locus YDL101C, strain DUN1, hits give low values 0.998 | locus YDL134C, strain PPH21, hits give low values 1 | locus YDL185W, strain tfp1, hits give low values 0.952 | locus YDL192W, strain arf1, hits give low values 0.982 | locus YDR001C, strain nth1, hits give low values 0.975 | locus YDR069C, strain doa4, hits give low values 0.988 | locus YDR101C, strain arx1, hits give low values 1.03 | locus YDR137W, strain rgp1, hits give low values 0.977 | locus YDR159W, strain sac3, hits give low values 1 | locus YDR162C, strain NBP2, hits give low values 0.972 | locus YDR195W, strain ref2 0.995 | locus YDR297W, strain sur2, hits give low values 0.979 | locus YDR318W, strain mcm21, hits give low values 0.988 | locus YDR334W, strain swr1, hits give low values 0.935 | locus YDR335W, strain msn5, hits give low values 0.971 | locus YDR388W, hits give low values 0.987 | locus YDR392W, strain spt3, hits give low values 0.908 | locus YDR502C, strain sam2, hits give low values 1 | locus YEL003W, strain gim4, hits give low values 0.994 | locus YEL037C, strain rad23, hits give low values 0.984 | locus YEL061C, strain CIN8 (second series), hits give low values 0.984 | locus YEL061C, strain CIN8, hits give low values 0.996 | locus YER015W, strain faa2, hits give low values 0.971 | locus YER016W, strain bim1, hits give low values 1 | locus YER110C, hits give low values 0.982 | locus YER111C, strain swi4, hits give low values 0.983 | locus YER155C, strain BEM2 (second series), hits give low values 0.993 | locus YER155C, strain BEM2, hits give low values 1.01 | locus YER167W, strain BCK2, hits give low values 0.997 | locus YFR010W, strain ubp6, hits give low values 0.967 | locus YGL078C, strain dbp3, hits give low values 0.989 | locus YGL086W, strain mad1, hits give low values 1.02 | locus YGL167C, strain pmr1, hits give low values 0.987 | locus YGL173C, strain kem1, hits give low values 0.967 | locus YGL227W, strain vid30, hits give low values 0.994 | locus YGL240W, strain doc1, hits give low values 1 | locus YGL248W, strain PDE1, hits give low values 1.01 | locus YGL253W, strain hxk2, hits give low values 0.996 | locus YGR135W, strain pre9, hits give low values 0.95 | locus YGR252W, strain gcn5, hits give low values 1 | locus YHR013C, strain ard1, hits give low values 0.957 | locus YHR027C, strain rpn1, hits give low values 0.966 | locus YHR030C, strain SLT2, hits give low values 0.984 and 0.983 | locus YHR079C, strain IRE1 (second series), hits give low values 0.983 | locus YHR079C, strain IRE1, hits give low values 0.963 | locus YHR094C, strain hxt1, hits give low values 0.982 | locus YHR129C, strain ARP1, hits give low values 0.997 | locus YHR142W, strain chs7, hits give low values 0.955 | locus YHR200W, strain rpn10, hits give low values 0.989 | locus YIL066C, strain RNR3, hits give low values 0.99 | locus YIL073C, strain SPO22, hits give low values 0.902 | locus YIL125W, strain kgd1, hits give low values 1 | locus YIR030C, strain dcg1, hits give low values 0.969 | locus YJL092W, strain hpr5, hits give low values 0.988 | locus YJL095W, strain BCK1 (second series), hits give low values 0.989 | locus YJL095W, strain BCK1, hits give low values 1.04 and 0.971 | locus YJL115W, strain asf1, hits give low values 0.96 | locus YJL129C, strain trk1, hits give low values 1.01 | locus YJL134W, strain LCB3, hits give low values 0.993 | locus YJL154C, strain vps35, hits give low values 0.972 | locus YJL164C, strain tpk1, hits give low values 0.996 | locus YJL166W, strain qcr8, hits give low values 0.956 | locus YJL168C, strain set2, hits give low values 0.998 | locus YJL187C, strain SWE1 (second series), hits give low values 1 | locus YJL187C, strain SWE1, hits give low values 0.988 | locus YJR043C, strain POL32, hits give low values 1.03 | locus YJR066W, strain TOR1, hits give low values 0.966
